The results in this text go back to PubChem BioAssay AID1029 (Sanford-Burnham Center for Chemical Genomics, 2008).

Structures are written as SMILES. Screen size: about 110,000 compounds; about 80 (0.07%) were called active. The sample holds actives, similar compounds and a random draw of the others, so the mix is not that of the screen.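 How the source made its calls: active means inhibition above the mean of the plate negative controls plus 5 SD (cut at about 13% in these data); inactive means the rest.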

The experiment in a line: inhibitors of macrophage phagocytosis, primary screen, imaging, J774A.1 cells, IgG beads (AID 1029).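 Further: phagocytic index as fraction of beads internalized from green versus red external bead signal; plate controls were DMSO negative control for no effect and cytochalasin-D positive control for full effect.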 Conditions: J774A.1 macrophage IgG-bead phagocytosis, at 5 µM, hits give high values.
Usually inhibition stands for the drop in the measured response relative to a control, in per cent. In the case of `Cc1cc(/C=C2\SC(=Nc3ccc(N4CCOCC4)cc3)N(C)C2=O)c(C)n1-c1cccnc1`, the inhibition was -0.72% (inactive).

In the case of `Cc1ccc(S(=O)(=O)N(Cc2ccc(Cl)cc2)c2ccccc2C(=O)NCc2cccnc2)cc1`, the inhibition was -8.82% (inactive).

For the compound `O=C(CN1C(=O)/C(=C\c2ccccc2F)SC1=S)Nc1nc2ccccc2s1`, the inhibition was -11.3% (inactive).

As to `C=CCn1c(SCc2ccc(Cl)c(Cl)c2)nnc1C(CO)NC(=O)c1ccc(OC)cc1` (stereo unspecified), the inhibition is -2.58% (inactive).

For `Cc1ccc(CN2C(=O)N/C(=C/c3cc(C)n(-c4ccccn4)c3C)C2=O)cc1`, the inhibition is -12.6% (inactive).

For `CN(C)C(CNC(=O)c1ccc(S(=O)(=O)NCc2ccco2)cc1)c1ccccc1` (stereo unspecified), the inhibition was -2.95% (inactive).

For the compound `CCC1C=C(c2ccccc2)C=CN=C1N(CC)CC` (stereo unspecified), the inhibition is -1.57% (inactive).

As for `COc1cc(NC(=O)Nc2ccc(C)cc2)cc([N+](=O)[O-])c1`, the inhibition is -5.65% (inactive).

As for `COC(=O)c1c(NC(=O)CN2CCN(S(=O)(=O)c3ccccc3[N+](=O)[O-])CC2)sc2c1CCC(C)C2` (stereo unspecified), the inhibition is -4.89% (inactive).

For the compound `Cc1ccc(C)c(OCC(=O)N2CCN(C(=O)c3ccco3)CC2)c1`, the inhibition is -4.31% (inactive).

In the case of `CCC(NC(=O)c1ccccc1NC(=O)c1ccccc1)C(=O)NNC(=O)CSc1nc2ccccc2o1` (stereo unspecified), the inhibition was -1.59% (inactive).

For the compound `COC(=O)c1ccccc1NS(=O)(=O)c1ccc2[nH]c(=O)[nH]c2c1`, the inhibition was -2.75% (inactive).

Turning to `Cc1ccc(NC(=O)CSCC(=O)NC2CCCCC2)cc1`, the inhibition was 6.8% (inactive).

In the case of `Cc1[nH]n(-c2ccccc2)c(=O)c1/C=N/NC(=O)c1ccoc1C`, the inhibition is 3.58% (inactive).

For the compound `COc1ccccc1-c1nnc(NC(=O)c2ccc3ncsc3c2)o1`, the inhibition is -6.06% (inactive).

Take `C/C(=N\NC(=O)c1ccc(CSc2nc(C)cc(C)n2)cc1)C1CCCCC1`: the inhibition is -4.86% (inactive).

`COCC(=O)Nc1cc(C(=O)OC)cc(C(=O)OC)c1`: the inhibition is -2.4% (inactive).

Regarding `COc1cccc(NC(=S)NCc2ccco2)c1`, the inhibition is -4.01% (inactive).

Consider `CCOc1ccc(C(=O)NC(=S)Nc2ccc(NC(=O)C(C)C)cc2)cc1[N+](=O)[O-]`, for which the inhibition was -0.7% (inactive).

For `O=C(O)c1cccc(N2C(=O)Nc3ccccc3N2O)c1`, the inhibition was -9.86% (inactive).

Take `COc1ccc(-c2csc3ncnc(Oc4ccc5c(C)cc(=O)oc5c4)c23)cc1`: the inhibition was -2.34% (inactive).

Turning to `Cc1scc(C(=O)NNC(=S)NCc2ccccc2)c1C`, the inhibition is -4.2% (inactive).

For the compound `Cc1nn(Cc2ccc(Cl)cc2)c(Cl)c1/C=N/NC(=O)c1cccnc1`, the inhibition is -2.24% (inactive).

As for `CC(=O)Nc1cccc(/C(C)=N/NC(=O)c2c(-c3ccccc3Cl)noc2C)c1`, the inhibition is -2.62% (inactive).

As for `Cc1ccc(C)c(NC(=O)CCC(=O)NNC(=O)c2cccs2)c1`, the inhibition is 1.58% (inactive).

With `CN(C)c1ccc(/C=N/NC(=O)c2ccc(Cn3cc(Br)cn3)o2)cc1`, the inhibition was -0.35% (inactive).

For `O=C1NC(c2ccccc2)CCC1(Cl)Cl` (stereo unspecified), the inhibition was 2.89% (inactive).

With `COc1ccc(C)cc1NC(=O)C(OC(=O)c1cccc(S(=O)(=O)N(C)c2ccccc2)c1)c1ccccc1` (stereo unspecified), the inhibition is -5.86% (inactive).

In the case of `Cn1cnc(C(F)(F)F)c1-c1ccc([N+](=O)[O-])cc1`, the inhibition is -12.1% (inactive).

For the compound `O=C1CCCC(O)=C1N=Nc1ccc2ncsc2c1`, the inhibition was 105% [artifact] (active).

Regarding `O=C(NC(=S)Nc1cc(C(F)(F)F)ccc1N1CCOCC1)c1ccc(-c2cccc(Cl)c2)o1`, the inhibition is -11.9% (inactive).

In the case of `Cc1c(Cl)c([N+](=O)[O-])nn1CCCC(=O)Nc1cc(Cl)ccc1Cl`, the inhibition is -3.17% (inactive).

Turning to `Cc1cccc(C)c1NC(=O)CSc1ccc([N+](=O)[O-])cn1`, the inhibition is -2.92% (inactive).

With `COc1ccc(C/C(C)=N/NC(=O)c2cc(C)oc2C)cc1`, the inhibition was -3.05% (inactive).

In the case of `CCC1CCCCN1C(=S)Nc1ccc(C(C)=O)cc1` (stereo unspecified), the inhibition is -9.4% (inactive).

As for `COCCNC(=O)c1ccccc1NS(=O)(=O)c1ccc(C)c([N+](=O)[O-])c1`, the inhibition is -2.99% (inactive).

For `CC1=C[C@H]2Cc3cc(C)cc(C)c3S(=O)(=O)[C@@H]2C=C1`, the inhibition is -2.51% (inactive).

Take `COc1ccc(C(=O)CSc2nnc(NC(=O)C3CC(=O)N(c4cccc(OC)c4)C3)s2)cc1` (stereo unspecified): the inhibition was 6.45% (inactive).

With `C=CCc1ccccc1OCC(=O)N/N=C/c1ccccc1OCC`, the inhibition was 1.26% (inactive).

Turning to `COCCCNC(=S)NC(=O)c1ccccc1`, the inhibition is -6.86% (inactive).

Consider `Cc1cc(C(=O)NNC(=S)NC(C)c2ccccc2)cs1` (stereo unspecified), for which the inhibition is -2.01% (inactive).

Turning to `Cc1ccc(NC(=O)CC2S/C(=N/N=C3\CCCc4ccccc43)NC2=O)cc1` (stereo unspecified), the inhibition was -6.09% (inactive).

As for `CNC(=S)N/N=C/c1ccc(OCc2ccccc2)c(Br)c1`, the inhibition was -0.67% (inactive).

For the compound `COc1ccc(N2C(=O)C(O)C2c2ccc(C)cc2)cc1` (stereo unspecified), the inhibition is -1.93% (inactive).

Consider `CCc1ccc(NC(=O)CC2C(=O)NCCN2C(=S)Nc2ccccc2)cc1` (stereo unspecified), for which the inhibition was 0.25% (inactive).

On to `CCCNC(=O)NC(=O)COC(=O)CC(NC(N)=O)c1ccc(Cl)cc1` (stereo unspecified), for which the inhibition is -1.97% (inactive).

Regarding `O=C(/C=C/NCc1ccc(F)cc1)c1ccccc1`, the inhibition was -1.23% (inactive).

With `O=C(/C=C/c1cnc2ccccc2n1)NC1CCCCCC1`, the inhibition was -9.71% (inactive).

For `CN(C)CCNC(=O)/C(=C/c1cccc([N+](=O)[O-])c1)NC(=O)c1ccccc1`, the inhibition is -4.59% (inactive).

With `COc1ccc(NC(C(=O)Nc2cccc(C(C)=O)c2)c2ccccc2)cc1` (stereo unspecified), the inhibition was -15.7% (inactive).

With `NC(=O)Nc1ccccc1C(=O)NCCc1ccccc1`, the inhibition was 2.64% (inactive).

As to `CC1CN(S(=O)(=O)c2ccc(C(=O)Nc3sccc3C(N)=O)cc2)CC(C)O1` (stereo unspecified), the inhibition was -5.22% (inactive).

For the compound `O=C1OC(OC(=O)c2ccccc2Br)C(N2CCOCC2)=C1Cl` (stereo unspecified), the inhibition was -11.1% (inactive).

On to `Cc1nnc(SCc2cc(=O)[nH]c(N3CCN(Cc4ccccc4)CC3)n2)s1`, for which the inhibition is 55.5% (active).

As to `CC(C)C(C)(C#N)NC(=O)CSc1nc2scc(-c3ccccc3)c2c(=O)[nH]1` (stereo unspecified), the inhibition is -2.01% (inactive).

On to `O=C(Nc1ccccc1)/C(=C/c1ccc([N+](=O)[O-])cc1)NC(=O)c1ccccc1`, for which the inhibition is -6.22% (inactive).

Regarding `COc1ccc(S(=O)(=O)NC(C)C)cc1C(=O)NC1CCCCC1`, the inhibition is -3.85% (inactive).

Turning to `COc1ccc(NC(=S)NCc2cccs2)c(OC)c1`, the inhibition is 0.55% (inactive).

On to `COc1ccc(NC(=S)NC2CCS(=O)(=O)C2)cc1` (stereo unspecified), for which the inhibition was -3.06% (inactive).

For the compound `Cc1nc2c(C(=O)NCc3cccs3)cnn2c(C)c1Cc1ccc(F)cc1`, the inhibition is -10.6% (inactive).

For the compound `Cc1ccccc1Cn1nc(C)c(NC(=O)C(F)(F)F)c1C`, the inhibition was -2.43% (inactive).

For the compound `COc1ccc(C2CC(c3ccccc3)=NN2C(=O)CSc2nccc(=O)[nH]2)cc1` (stereo unspecified), the inhibition was -11.3% (inactive).

Turning to `NS(=O)(=O)c1ccc(N=Cc2ccc(Br)s2)cc1`, the inhibition is -3.71% (inactive).

With `Cc1ccnc(NC(=O)Cn2ccc([N+](=O)[O-])n2)c1`, the inhibition was -6.53% (inactive).

Take `Cc1cc(NCc2ccco2)n2c(nc3ccccc32)c1C#N`: the inhibition was -1.3% (inactive).

Consider `S=C(NCc1ccc(Cl)cc1)NC1CCCCC1`, for which the inhibition was -3.92% (inactive).

For `Cn1cc(C(=O)NCc2ccccc2F)cn1`, the inhibition is 1.49% (inactive).

With `O=[N+]([O-])c1ccc(NCCCO)c(C(F)(F)F)c1`, the inhibition was -3.18% (inactive).

For `CCCCOc1ccc(C(=O)N/C(=C/C=C/c2ccccc2)C(=O)N2CCOCC2)cc1`, the inhibition was -6.1% (inactive).

`CCN(CC)S(=O)(=O)c1cc([N+](=O)[O-])ccc1N=Nc1c(O)n(C)c2ccccc12`: the inhibition is -7.04% (inactive).

For the compound `CC(=O)c1c(N2CCN(c3ccc(F)cc3)CC2)nc(=S)n(-c2ccccc2)c1C`, the inhibition was -2.05% (inactive).

Take `c1ccc(-c2cc3c(NCC4COc5ccccc5O4)ncnc3s2)cc1` (stereo unspecified): the inhibition was -5.69% (inactive).

As to `COc1ccc2nc(Nc3nc(-c4cc5ccccc5oc4=O)cs3)sc2c1`, the inhibition was 0.77% (inactive).

As for `CC1CCCCN1S(=O)(=O)c1ccc(S(=O)(=O)N(CC(=O)Nc2ccccc2)Cc2cccs2)cc1` (stereo unspecified), the inhibition was -1.49% (inactive).

In the case of `Cc1ccc(C(=O)NC(C)c2ccccc2)cc1Br` (stereo unspecified), the inhibition was -1.23% (inactive).

For the compound `Cc1ccc(NC(=O)COC(=O)CCc2nc3ccccc3n2-c2ccccc2)c(C)c1`, the inhibition was -9.97% (inactive).

With `COc1ccc(OCC(=O)Nc2cc(C)c(Cl)cc2OC)c([N+](=O)[O-])c1`, the inhibition was -2.85% (inactive).

`CC(C)C(=O)Nc1ccc(C(=O)NNC(=O)c2cccs2)cc1`: the inhibition was -0.44% (inactive).

`O=C(c1cccs1)n1nc(NCc2ccccc2)nc1NCc1ccccc1`: the inhibition is -7.68% (inactive).

Regarding `COCCNC(=S)N/N=C/c1c(C)[nH]c2ccccc12`, the inhibition was -8.64% (inactive).

Turning to `COc1cc(/C=C/C(=O)N2c3ccccc3Sc3ccc(C(F)(F)F)cc32)cc(OC)c1OC`, the inhibition is -3.45% (inactive).

As for `Cc1cccc(NC(=S)N(CCN(C)C)C(C)c2ccco2)c1` (stereo unspecified), the inhibition was -6.2% (inactive).

Take `O=C(O)c1ccc2c(c1)C(=O)N(NC(=O)c1ccc(O)cc1)C2=O`: the inhibition was -5.14% (inactive).

`O=[N+]([O-])c1cccc(C2=NCCS2)c1`: the inhibition was 0.05% (inactive).

Regarding `CCN(CC)CCNCc1ccc(OCc2ccc(Cl)nc2)c(OC)c1`, the inhibition was -2.95% (inactive).

In the case of `S=C(NCCc1ccccc1)NCC1CCCO1` (stereo unspecified), the inhibition is 2.03% (inactive).
